Assays:
Experiment in all cases: PBM binding z-score (relative to random genomic background probes); higher = stronger binding; sequences stand for … in GC…GCGATTGACAGCGTAGAATGAAGG
[1] = system: FXR:RXRa (NR concentration 270 nM, RXRa partner concentration 90 nM)
Summary of the method: (§1)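 For binding z-scores, the reference was random background probes on custom Agilent 4×180K protein-binding microarrays. These arrays were incubated 1 h with ligand-free nuclear receptor dimers in PBS pH 7.4, 2% milk, 0.02% Triton X-100, 1 mM DTT, 0.2 mg/mL BSA and 0.4 mg/ml salmon testes DNA. Fluorescence was scanned after antibody detection of each partner (one per run) and regression-normalized.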

[2] = system: LXRa:RXRa (NR concentration 270 nM, RXRa partner concentration 90 nM)
Summary of the method: as §1

[3] = system: LXRa homodimer (NR concentration 270 nM)
Summary of the method: as §1

[4] = system: LXRb:RXRa (NR concentration 270 nM, RXRa partner concentration 90 nM)
Summary of the method: as §1

[5] = system: LXRb homodimer (NR concentration 270 nM)
Summary of the method: as §1

[6] = system: PPARa:RXRa (NR concentration 270 nM, RXRa partner concentration 90 nM)
Summary of the method: as §1

[7] = system: PPARg:RXRa (NR concentration 180 nM, RXRa partner concentration 90 nM)
Summary of the method: as §1

[8] = system: PPARg:RXRa 270nM:90nM, anti-RXR (NR concentration 270 nM, RXRa partner concentration 90 nM)
Summary of the method: as §1

[9] = system: PPARg:RXRa 30nM:10nM, anti-RXR (NR concentration 30 nM, RXRa partner concentration 10 nM)
Summary of the method: as §1

[10] = system: PPARg:RXRa 90nM:30nM, anti-RXR (NR concentration 90 nM, RXRa partner concentration 30 nM)
Summary of the method: as §1

[11] = system: PPARg:RXRa DBDmut IVT, anti-RXR (DBD mutation: RXRa K156A/R161A, NR concentration 270 nM, RXRa partner concentration 90 nM)
Summary of the method: as §1

[12] = system: PPARg:RXRa IVT, anti-PPARg (NR concentration 270 nM, RXRa partner concentration 90 nM)
Summary of the method: as §1

[13] = system: PPARg DBDmut:RXRa IVT, anti-PPARg (DBD mutation: PPARg1 K132A/R137A, NR concentration 270 nM, RXRa partner concentration 90 nM)
Summary of the method: as §1

[14] = system: PPARg DBDmut IVT, anti-PPARg (DBD mutation: PPARg1 K132A/R137A, NR concentration 270 nM)
Summary of the method: as §1

[15] = system: PPARg homodimer (NR concentration 180 nM)
Summary of the method: as §1

[16] = system: PXR:RXRa (NR concentration 270 nM, RXRa partner concentration 90 nM)
Summary of the method: as §1

[17] = system: PXR homodimer (NR concentration 270 nM)
Summary of the method: as §1

[18] = system: RARa:RXR (NR concentration 270 nM, RXRa partner concentration 90 nM)
Summary of the method: as §1

[19] = system: RARa homodimer (NR concentration 270 nM)
Summary of the method: as §1

[20] = system: RARb:RXRa (NR concentration 270 nM, RXRa partner concentration 90 nM)
Summary of the method: as §1

| Sequence | PBM binding z-score [1] | PBM binding z-score [2] | PBM binding z-score [3] | PBM binding z-score [4] | PBM binding z-score [5] | PBM binding z-score [6] | PBM binding z-score [7] | PBM binding z-score [8] | PBM binding z-score [9] | PBM binding z-score [10] | PBM binding z-score [11] | PBM binding z-score [12] | PBM binding z-score [13] | PBM binding z-score [14] | PBM binding z-score [15] | PBM binding z-score [16] | PBM binding z-score [17] | PBM binding z-score [18] | PBM binding z-score [19] | PBM binding z-score [20] |
| --- | --- | --- | --- | --- | --- | --- | --- | --- | --- | --- | --- | --- | --- | --- | --- | --- | --- | --- | --- | --- |
| AGAGACAGGTGATGAAGGTAACTCAGGCTATCAT | 0.266 | 0.0997 | 0.0687 | 0.476 | 0.372 | 0.328 | 0.629 | 0.513 | 0.448 | 0.733 | -0.111 | 0.416 | 0.748 | 0.187 | 0.847 | 0.283 | 0.671 | 0.263 | 1.15 | 0.706 |
| ATCGAAAGGTCGACGAAGTGAGTATACACCGTTT | 3.64 | 2.87 | -0.00377 | 2.49 | 0.429 | 3.98 | 2.23 | 2.51 | 0.7 | 1.46 | 0.569 | 1.5 | 1.34 | 0.821 | 1.08 | 2.28 | -0.00563 | 2.81 | -0.0339 | 3.71 |
| CGTCCAAGGTCAGAGAGGTCAGTGATTGCCGAGT | 5.58 | 5.02 | 2.88 | 4.28 | 0.656 | 4.54 | 3 | 3.95 | 0.692 | 2.55 | 3.12 | 3.08 | -0.867 | -0.653 | 4.12 | 5.79 | 10.6 | 4.66 | 1.54 | 5.09 |
| CCTGCTAGGTCAATGGTCAGGTAAAGCAGCTCGC | 3.13 | 2.29 | -0.153 | 1.46 | -0.313 | 3.36 | 4.48 | 5.09 | 2.62 | 4.62 | 4.38 | 4.23 | 0.154 | -0.732 | 1.38 | 0.832 | -0.154 | 1.93 | -0.238 | 3.81 |
| CTACCAAGGTGAACAAGGTCGTTGTTTACTATTC | 1.24 | 1.22 | -0.0325 | 1.85 | -0.465 | 2.46 | 0.787 | 1.29 | -0.0619 | 0.702 | 2.55 | 2.57 | 0.468 | 0.107 | 0.724 | 2.78 | 1.16 | 2.27 | -0.486 | 2 |
| CGAACTAGGTCATCCGGGACAGTGAATACATTGA | 4.46 | 2.66 | 0.565 | 2.05 | 0.166 | 5.08 | 8.08 | 6.28 | 3.97 | 5.8 | 8.35 | 8.45 | 3.68 | 1.68 | 1.84 | 1.8 | 0.618 | 2.4 | 0.0887 | 4.09 |
| CGAACTAGGTCATTGCCAGGACAGTGAATAGTAA | 3.98 | 2.75 | 0.491 | 1.6 | -0.019 | 4.39 | 6.96 | 6.06 | 3.25 | 5.51 | 8.25 | 7.95 | 1.34 | 0.503 | 1.04 | 1.4 | 0.261 | 1.87 | 0.423 | 3.44 |

Reference: the supplement of paper PMC6555819
